Assay results from PubChem BioAssay (NCI).
This is part of a sample that, as a whole, favours compounds with a hit. Of some 83,000 tested, about 20% had one in any assay.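 Cell lines were cultured in 96-well plates, exposed to a single compound concentration, and assessed for percent growth 48 hours later.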 Unmarked numbers belong to inactive results. Calls of active or inactive are those of the source. How the source made its calls: active means growth percent below 10; inactive means the rest.

Legend:
Assay in all cases: NCI-60 one-dose screen, 48 h (100 = growth as untreated, 0 = no growth, -100 = all killed)
Conditions in all cases: 10 µM unless noted
EKVX NSCLC = system: EKVX NSCLC
SN12C renal = system: SN12C renal
UO-31 renal = system: UO-31 renal
TK-10 renal = system: TK-10 renal
ACHN renal = system: ACHN renal
A498 renal = system: A498 renal
CCRF-CEM leukemia = system: CCRF-CEM leukemia
MOLT-4 leukemia = system: MOLT-4 leukemia
SR leukemia = system: SR leukemia

SMILES	growth (EKVX NSCLC)	growth (SN12C renal)	growth (UO-31 renal)	growth (TK-10 renal)	growth (ACHN renal)	growth (A498 renal)	growth (CCRF-CEM leukemia)	growth (MOLT-4 leukemia)	growth (SR leukemia)
COc1cc(NC(=O)c2cc(O)c(C/C=C(\C)CCC=C(C)C)c(O)c2)cc2c1O[C@]1(C)CC[C@@H](O)C(C)(C)[C@H]1C2	26.1%	20.5%	-21.5% (active)	56.1%	4.47% (active)	-29.2% (active)	6.24% (active)	0.564% (active)	-1.71% (active)
c1ccc(Sc2ncccn2)nc1	106%	106%	87.9%	109%	98.2%	92.9%	104%	98.4%	95.5%
CCCCCCCc1n(Cc2ccc3ccccc3c2)c2ccccc2[n+]1Cc1ccc2ccccc2c1	-73.5% (active)	-79.8% (active)	-88.1% (active)	-87.3% (active)	-87.4% (active)	-93.3% (active)	-59.1% (active)	-68% (active)	-60.4% (active)
COc1cc(C2=NN(C=O)C(c3cccc(Nc4ccnc5cc(C(F)(F)F)ccc45)c3)C2)cc(OC)c1OC (stereo unspecified)	61.5%	62.4%	37.6%	46.5%	65.5%	65.4%	37.5%	21.5%	32.3%
Nc1cc(N)nc(SCC(=O)O)n1	106%	103%	94.4%	98.2%	109%	89.4%	96.2%	103%	92.3%
COc1ccccc1-c1ccc2nc(NC(=O)Nc3cc(C(F)(F)F)cc(C(F)(F)F)c3)sc2c1	10.7%	13%	13.1%	9.11% (active)	8.64% (active)	-26.7% (active)	0.889% (active)	-15.7% (active)	-23.8% (active)
C/C(=C\c1cnc(C)s1)[C@@H]1C[C@@H]2O[C@@H]2CCC[C@H](C)[C@H](O)[C@@H](C)C(=O)C(C)(C)[C@@H](O)CC(=O)O1	44.4%	54%	36.4%	44.8%	52.8%	4.95% (active)	30.7%	31.7%	30%
CNS(=O)(=O)c1cccc(-c2ccc3c4c(n(C)c(=O)c3c2)-c2ccccc2C4=O)c1	51.7%	19.5%	35.4%	85.5%	0.944% (active)	72.1%	6.13% (active)	-1.83% (active)	3.35% (active)
O=C(/C(=C/c1ccc([N+](=O)[O-])cc1)SCc1ccccc1)c1ccc(Cl)cc1	72.6%	-25.4% (active)	59.5%	103%	76.5%	76.5%	9.82% (active)	13.5%	-1.55% (active)
